mHTT-CaM PPI inh = inhibitors of human mutant huntingtin-calmodulin interaction; inhibition, % at 15 µM; AlphaScreen His-mHTT/GST-CaM binding, luminescence; hit rate 3.6% among 190,000; P42858
Pf apPOL inh = Pf-apPOL DNA polymerase inhibition; inhibition, % at 10 µM; hit rate 0.25% among 210,000; AID 1794808; Recombinant Pf-apPOL, molecular beacon fluorescence, 1.5 h
Hits are given with their value. An excerpt weighted towards active compounds, which were near 3.6% of everything screened. No stated cut-off is given here; in the data, active means inhibition above about 50%; inactive means the rest.

What do the screens show for `CCCn1cc2c3c(cccc31)CN(C(=O)c1ccccc1F)CC2`?
mHTT-CaM PPI inh: 51.5; Pf apPOL inh: inactive

What do the screens show for `O=C1OC(c2cccc(F)c2)=N/C1=C\c1ccc(F)cc1`?
mHTT-CaM PPI inh: inactive; Pf apPOL inh: inactive

How did Cc1ccc(/C=C2/N=C(c3c(-c4ccccc4)noc3C)OC2=O)cc1 do in these assays?
mHTT-CaM PPI inh: inactive; Pf apPOL inh: inactive

How did CCC(CO)NCC(O)Cn1c2c(c3cc(C)ccc31)CCCC2 (centres undefined) do in these assays?
mHTT-CaM PPI inh: 54.3; Pf apPOL inh: inactive

How did O=C(NCCCN1CCCC1=O)c1cc2c(s1)CCN(C(=O)c1ccc(F)cc1)C2 do in these assays?
mHTT-CaM PPI inh: inactive; Pf apPOL inh: inactive

How did COc1cc(C2Oc3ccccc3C3CC(c4ccccc4)=NN32)cc(OC)c1OC (centres undefined) do in these assays?
mHTT-CaM PPI inh: inactive

What do the screens show for `Cc1ccc(C)c(N2CCN(Cc3cc4c(cc3[N+](=O)[O-])OCO4)CC2)c1`?
mHTT-CaM PPI inh: inactive; Pf apPOL inh: inactive

Results for Cc1ccc(O)c(C(=O)CC(=O)c2cccc(F)c2)c1 ?
mHTT-CaM PPI inh: inactive; Pf apPOL inh: inactive

Results for CCCOc1ccc(C(=O)N2CCN(c3ccc([N+](=O)[O-])cc3)CC2)cc1 ?
mHTT-CaM PPI inh: inactive; Pf apPOL inh: inactive

Results for CCOc1ccc(C2C=C(c3cccs3)Nc3nnnn32)cc1OC (centres undefined) ?
mHTT-CaM PPI inh: inactive; Pf apPOL inh: inactive

Results for CC(C)(C)c1ccc(C(N)=NOC(=O)c2ccc3c(c2)CCO3)cc1 ?
Pf apPOL inh: inactive

How did O=C(O)c1cccc2c1NC(c1ccc(Cl)cc1Cl)C1CC=CC21 (centres undefined) do in these assays?
mHTT-CaM PPI inh: 56; Pf apPOL inh: inactive

How did COc1ccc(-c2csc(Nc3ccc(N(C)C)cc3)n2)cc1 do in these assays?
mHTT-CaM PPI inh: 89; Pf apPOL inh: inactive

Results for O=C(Nc1ccc(F)c(Cl)c1)N1CCn2cccc2C1Cc1ccccc1 (centres undefined) ?
mHTT-CaM PPI inh: 100; Pf apPOL inh: inactive

Results for CC(NC(=O)Nc1ccc(Cl)c(Cl)c1)c1ccccc1 (centres undefined) ?
mHTT-CaM PPI inh: 73; Pf apPOL inh: inactive

How did O=C(Nc1nccs1)C(c1ccccc1)n1cccc1 (centres undefined) do in these assays?
mHTT-CaM PPI inh: inactive; Pf apPOL inh: inactive

What do the screens show for `COc1ccc(C(=O)Nc2cc(Cl)ccc2Cl)cc1NC(=O)c1cccc(C)c1`?
mHTT-CaM PPI inh: inactive; Pf apPOL inh: inactive

How did Cc1cccc(C2=NN(c3ccc(Br)cc3)[C@@H](C(=O)N3CCOC3=O)[C@@H]2C)c1 do in these assays?
mHTT-CaM PPI inh: inactive; Pf apPOL inh: inactive

What do the screens show for `O=C(NCCc1ccccc1)c1ccc2nonc2c1`?
Pf apPOL inh: inactive

How did COC(=O)c1ccc(NS(=O)(=O)c2ccc3[nH]c4c(c3c2)CCCC4)cc1 do in these assays?
mHTT-CaM PPI inh: inactive; Pf apPOL inh: inactive

What do the screens show for `O=C(O)CN1C(=O)/C(=C2/SC(N3CCOCC3)=NC2=O)c2cc(Br)ccc21`?
mHTT-CaM PPI inh: inactive; Pf apPOL inh: inactive

What do the screens show for `Cc1cccc(C(=O)Nc2c3c(nn2-c2ccc([N+](=O)[O-])cc2)CSC3)c1`?
mHTT-CaM PPI inh: inactive; Pf apPOL inh: inactive

Results for Cn1c(N2CCC(C(=O)NCc3ccccn3)CC2)cc(=O)n(C)c1=O ?
mHTT-CaM PPI inh: 70.3; Pf apPOL inh: inactive

What do the screens show for `CCCOc1ccccc1C1C(C#N)=C(N)Oc2n[nH]c(-c3ccncc3)c21` (centres undefined)?
mHTT-CaM PPI inh: inactive; Pf apPOL inh: inactive

What do the screens show for `Cc1ccc(NC(=O)Cn2nc(C(F)(F)F)c(Cl)c2C)cc1C`?
mHTT-CaM PPI inh: inactive; Pf apPOL inh: inactive

How did COc1ccc(CC(=O)c2ccc(O)c(CN3CCOCC3)c2O)cc1OC do in these assays?
mHTT-CaM PPI inh: inactive; Pf apPOL inh: inactive

Results for Cc1ccoc1C(=O)Nc1ccc(C(N)=O)cc1 ?
mHTT-CaM PPI inh: inactive; Pf apPOL inh: inactive

Results for COc1ccc(C2=NN(c3nc4ccccc4s3)C(=O)/C2=C\N(C)C)cc1 ?
mHTT-CaM PPI inh: 73; Pf apPOL inh: inactive

How did O=c1/c(=C/c2ccco2)sc2nc(-c3ccc(Br)cc3)nn12 do in these assays?
mHTT-CaM PPI inh: inactive; Pf apPOL inh: inactive

How did Cc1cc(-c2ccc3c(c2)CCN3C(=O)c2cccc(N(C)C)c2)on1 do in these assays?
mHTT-CaM PPI inh: inactive; Pf apPOL inh: inactive

Results for COc1ccccc1CNS(=O)(=O)c1ccc2[nH]c(=O)sc2c1 ?
mHTT-CaM PPI inh: inactive; Pf apPOL inh: inactive

Results for Cc1cc2c(cc1C)N[C@]1(C[C@H]3CCCC(=O)N4CC[C@@H](C1)[C@@H]34)C(=NC(C)(C)CC(C)(C)C)N2 ?
mHTT-CaM PPI inh: 99.6; Pf apPOL inh: inactive

How did CCNC(=O)c1cccc2c1CCN2C(=O)CC do in these assays?
mHTT-CaM PPI inh: 100; Pf apPOL inh: inactive

What do the screens show for `COc1cc(C(Nc2cc(C)ccn2)c2ccc3ccc(C)nc3c2O)cc(OC)c1OC` (centres undefined)?
mHTT-CaM PPI inh: 89; Pf apPOL inh: inactive

How did Cc1cc(=O)n(CC(=O)Nc2ccccc2C)c(N2CCCC2)n1 do in these assays?
mHTT-CaM PPI inh: inactive; Pf apPOL inh: inactive

What do the screens show for `COc1ccc(NS(=O)(=O)c2ccc3[nH]c(=O)sc3c2)cc1`?
mHTT-CaM PPI inh: inactive; Pf apPOL inh: inactive

Results for Cc1cc2c(N3CCCC(C(=O)NCCN4CCCCCC4)C3)nccc2s1 (centres undefined) ?
mHTT-CaM PPI inh: 100; Pf apPOL inh: inactive

What do the screens show for `COc1cc(-c2nc3ccccn3c2N=Cc2cn[nH]c2-c2ccc(F)cc2)ccc1O`?
mHTT-CaM PPI inh: 56.0; Pf apPOL inh: inactive

What do the screens show for `COc1cc(C2C(C#N)=C(N)N(c3ccccc3)C3=C2C(=O)CCC3)cc(OC)c1OC` (centres undefined)?
mHTT-CaM PPI inh: inactive; Pf apPOL inh: inactive

What do the screens show for `COc1c(Br)c(Br)c(Br)c2c1OCCO2`?
Pf apPOL inh: inactive

How did Cc1ccc2nc(C)c(NC(=O)C(C)(C)C)c(=O)n2c1 do in these assays?
mHTT-CaM PPI inh: inactive; Pf apPOL inh: inactive

Results for CC1=C(C(=O)Nc2ccccc2)C(c2ccccc2)n2nnnc2N1 (centres undefined) ?
mHTT-CaM PPI inh: inactive; Pf apPOL inh: inactive

Results for Nc1nc(-c2ccc(Cl)c([N+](=O)[O-])c2)nc2c1c(=O)oc1ccccc12 ?
mHTT-CaM PPI inh: inactive; Pf apPOL inh: inactive

How did CC1=CC(=NS(=O)(=O)c2ccc(Br)cc2)C=C(C)C1=O do in these assays?
mHTT-CaM PPI inh: 52; Pf apPOL inh: inactive

How did COc1ccc(NC(=O)N2CCOC(c3ccccc3)C2)c(OC)c1 (centres undefined) do in these assays?
mHTT-CaM PPI inh: inactive; Pf apPOL inh: inactive

What do the screens show for `COc1ccc2c(c1)c(=O)c1ccccc1n2CC(=O)Nc1cccc(C(F)(F)F)c1`?
mHTT-CaM PPI inh: 54; Pf apPOL inh: inactive

How did N#CCOc1ccc2c(c1)OC(=Cc1c(Cl)cccc1Cl)C2=O do in these assays?
mHTT-CaM PPI inh: inactive; Pf apPOL inh: inactive

What do the screens show for `CC(=O)NC1=NN(C(C)=O)C(c2ccc(OCc3ccccc3)c(OCc3ccccc3)c2)S1` (centres undefined)?
mHTT-CaM PPI inh: inactive; Pf apPOL inh: inactive

What do the screens show for `CN(C)c1ccc(C=Cc2ccc3ccccc3[n+]2C)cc1`?
Pf apPOL inh: inactive

Results for C#CC[N+](C)(C)Cc1ccccc1 ?
mHTT-CaM PPI inh: inactive

What do the screens show for `O=C(Nc1ccc(Nc2cc(-n3cccn3)ncn2)cc1)c1ccco1`?
mHTT-CaM PPI inh: 100; Pf apPOL inh: inactive

How did Cc1cccc(N2CCN(C(=O)c3sc(Nc4ccc(F)cn4)nc3C)CC2)c1 do in these assays?
mHTT-CaM PPI inh: 85; Pf apPOL inh: inactive

Screening data from PubChem BioAssay.
